This is an account of results in PubChem BioAssay.

A number with no mark means an inactive call. No rule for the calls is given here.

Pantothenate synthetase (Mycobacterium tuberculosis (strain ATCC 25618 / H37Rv)), sequence (P9WIL5 whole entry, looked up): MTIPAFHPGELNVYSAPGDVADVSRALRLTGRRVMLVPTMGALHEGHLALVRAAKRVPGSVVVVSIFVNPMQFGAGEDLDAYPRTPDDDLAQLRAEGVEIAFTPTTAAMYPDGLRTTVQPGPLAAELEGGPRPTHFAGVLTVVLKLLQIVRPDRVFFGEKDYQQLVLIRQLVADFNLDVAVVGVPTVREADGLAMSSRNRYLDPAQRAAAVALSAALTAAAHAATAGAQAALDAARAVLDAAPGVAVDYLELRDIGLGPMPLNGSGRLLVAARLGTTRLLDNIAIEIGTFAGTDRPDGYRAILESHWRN

The test concerns the target Pantothenate synthetase (Mycobacterium tuberculosis (strain ATCC 25618 / H37Rv)) (UniProt P9WIL5). Nature of the test: Recombinant Mtb pantothenate synthetase (PanC) inhibitors, coupled enzyme, confirmatory (AID 375).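 Also: 0% = full reaction with vehicle and 100% = no enzyme background.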 As to conditions: coupled enzyme assay; at 10 µM, hits give high values.
The term inhibition denotes the change of the read-out against control, counted positive when it falls. Regarding `CCn1c(=N)n(CC(=O)c2ccco2)c2ccccc21`, the inhibition is 0%.

As to `CC1(C)CC(=O)c2sc(NS(C)(=O)=O)nc2C1`, the inhibition is 0%.

On to `Cc1ccc(-c2noc(CN3CCN(c4ccccc4F)CC3)n2)cc1`, for which the inhibition is 0%.

Consider `O=C(CSCc1n[nH]c(=O)[nH]1)NCCOc1cccc(Oc2ccccc2)c1`, for which the inhibition is 1%. Take `COc1ccccc1Cn1nnc2c(=O)[nH]c(C3CCN(C(=O)c4ccccc4Cl)CC3)nc21`: the inhibition is 0%.

In the case of `COc1ccccc1CN1C(=O)CCC1(C)C(=O)NC1CCCCCC1` (stereo not given), the inhibition is 8%. The value for `COCCN(C(=O)CCC(=O)Nc1ccccn1)C(C(=O)NC1CCCC1)c1ccc(OC)cc1` (stereo not given) was 0%; that for `O=C(CCN1CCN(CCO)CC1)Nc1ccc(OCc2ccccc2)cc1` was 6%. The value for `CCSc1nnc(N2C(=O)CC(c3ccsc3)C3=C2CC(C)(C)CC3=O)s1` (stereo not given) was 0%. The value for `Cc1cc(C(=O)NCc2ccc(S(N)(=O)=O)cc2)cs1` was 16%; that for `CC1=C(C(=O)N2CCCCC2)C(c2cccs2)C2=C(CCCC2=O)N1` (stereo not given) was 0%. `CN(C(=O)c1ccno1)c1nnc(-c2cnccn2)s1`: the inhibition was 2%. Regarding `CC1=C(C(=O)Nc2ccc(F)cc2)C(c2cccc(C)c2)n2nc(CCCO)nc2N1` (stereo not given), the inhibition was 6%. Take `COc1ccc(/C=C(/C#N)c2cccnc2)cc1OC`: the inhibition is 8%. For `CCCOc1cccc(NC(=O)c2c(-c3ccccc3)noc2C)c1`, the inhibition was 0%. In the case of `Cc1cccc(N2C(=O)CC(Sc3nc(C)c4c(n3)CCCC4)C2=O)c1` (stereo not given) it was 0%; in that of `O=C(CN1C(=O)c2ccccc2S1(=O)=O)NCc1ccccc1Cl`, 0%. On to `CCC(Sc1ccc(C(=O)O)cc1)C(=O)O` (stereo not given), for which the inhibition was 2%. In the case of `CCn1c(SCC(N)=O)nnc1-c1ccc(S(=O)(=O)N2CCN(C)CC2)cc1` it was 0%; in that of `COCCCNC(=O)C1CCN(C(=O)Nc2ccc(Cl)cc2)CC1`, 0%.

As for `CCN(CC)CCNC(=O)c1ccc(N)cc1`, the inhibition was 0%.

On to `CC(=O)c1cccc(NS(=O)(=O)c2ccc3c(c2)oc(=O)n3C)c1`, for which the inhibition is 0%. In the case of `CCc1ccc(NC(=O)CS(=O)CC(=O)NC(C)CCc2ccco2)cc1` (stereo not given) it was 2%; in that of `COc1ccc(N2C(=O)c3cccc4cccc(c34)C2=O)nn1`, 0%.

Regarding `Cc1c(NC2=NC3(CCCCC3)Cc3ccccc32)c(=O)n(-c2ccccc2)n1C`, the inhibition is 2%. On to `CCOc1cc(C2/C(=C(/O)c3ccc(OC(C)C)cc3)C(=O)C(=O)N2CCCOC)ccc1O` (stereo not given), for which the inhibition is 0%. As for `O=C(CCn1c(=O)oc2ccccc21)NCCN1CCc2ccccc2C1`, the inhibition is 0%. The value for `Cc1noc(C)c1C(=O)OCC(=O)Nc1ccccc1C(=O)NC(C)c1ccccc1` (stereo not given) was 14%.

In the case of `CCOC(=O)c1ccc(N2C(=O)C3CC=CCC3C2=O)cc1` (stereo not given), the inhibition was 1%. With `CCN(CC)S(=O)(=O)c1ccc(S(=O)(=O)N(Cc2ccccn2)Cc2ccco2)cc1`, the inhibition was 11%. As for `CCOC(=O)c1ccc(NC2OC(=O)c3ccccc32)cc1` (stereo not given), the inhibition was 4%. Turning to `COCCCN(C)C1CCN(C(=O)Nc2ccc(F)cc2)CC1`, the inhibition is 0%. The value for `COc1cc2c(cc1OC)-c1nnc(C)n1C1(CCCC1)C2` was 0%; that for `CCN(CC)c1ccc(NC(=O)CN2CCN(CC(=O)Nc3ccccc3F)CC2)cc1` was 1%.

Regarding `Cc1ccc2nc(NC(=O)C3CCCN(S(=O)(=O)c4cccc5nonc45)C3)sc2c1` (stereo not given), the inhibition is 1%. In the case of `Nc1nc(NC(=O)c2cccs2)nn1-c1ccccc1` it was 1%; in that of `CCOC(=O)c1ccccc1NC(=O)c1ccc2c(=O)n3c(nc2c1)CCCCC3`, 0%. As to `O=C(Nc1cccc(OCC(=O)N2CCOCC2)c1)C1CCCCC1`, the inhibition was 0%. The value for `CCN(CC)CCN1C(=O)C(O)=C(C(=O)c2cccs2)C1c1ccc(C)o1` (stereo not given) was 0%; that for `O=C(NCc1ccc2c(c1)OCO2)C1CCCN(S(=O)(=O)c2cccc3cccnc23)C1` (stereo not given) was 0%.
